{"source": "PubChem BioAssay (NCATS)", "note": "Where “and” joins values, the source holds several entries; their conditions need not be identical. Identical values can stand only once. Inconclusive results are not listed. Calls of active or inactive are those of the source. The call rests on the fitted dose curve; in most records, active means well fitted curve in the direction sought with a large enough effect; inconclusive means small, poorly fitted or top-dose-only effect, or another doubt; inactive means no such curve, though single readings can be large or run the other way. On the % scale 0 is the no-effect control and ±100 the full control effect; potency means the concentration at half of the fitted maximal effect.", "data": [{"test": "qHTS Assay for Identifying Gametocytocidal Compounds (AID 743244);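 on max response: actives lower the fluorescent signal which means gametocytes are killed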", "conditions": "P. falciparum 3D7 stage III-V gametocytes, alamarBlue, 72 h; max response: hits give low values", "summary_of_the_method": "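P. falciparum 3D7 stage III–V gametocytes (20,000 cells/well) were exposed to compounds for 72 h at 37 °C, 5% CO2. AlamarBlue was then added for 24 h; decreased resorufin fluorescence (Ex 525/Em 598 nm) indicated loss of viability.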", "values": [{"smiles": "CCC(=O)O[C@@](Cc1ccccc1)(c1ccccc1)[C@@H](C)CN(C)C", "max response": "5.87% (inactive)"}, {"smiles": "O=C(CCl)c1ccc(Oc2ccc(C(=O)CCl)cc2)cc1", "max response": "0.618% (inactive)"}, {"smiles": "COC1=CC=C2[C@H]3Cc4ccc(OC)c5c4[C@@]2(CCN3C)[C@H]1O5", "max response": "13.9% (inactive)"}, {"smiles": "NCC[C@H](O)C(=O)N[C@@H]1C[C@H](N)[C@@H](O[C@H]2O[C@H](CN)[C@@H](O)[C@H](O)[C@H]2N)[C@H](O[C@@H]2O[C@H](CO)[C@@H](O)[C@H]2O)[C@H]1O", "max response": "16.1% (inactive)"}, {"smiles": "CCCC(C)(COC(N)=O)COC(=O)NC1CC1", "note": "(stereo not given)", "max response": "6.87% (inactive)"}, {"smiles": "CCN(CC)CCO[C@H]1CC[C@@]2(C)C(=CC[C@@H]3[C@@H]2CC[C@]2(C)C(=O)CC[C@@H]32)C1", "max response": "-4.56% (inactive)"}, {"smiles": "CCCC(C)C1(CC)C(=O)NC(=O)NC1=O", "note": "(stereo not given)", "max response": "-3.05% (inactive)"}, {"smiles": "OC(c1ccccc1)(c1ccccc1)C1CN2CCC1CC2", "note": "(stereo not given)", "max response": "-14.7% (inactive)"}, {"smiles": "Cc1ccccc1-n1c(CF)nc2ccc(N)cc2c1=O", "max response": "-0.397% (inactive)"}, {"smiles": "CCC1(CC)C(=O)NC(=O)N(C)C1=O", "max response": "-12.2% (inactive)"}, {"smiles": "C[C@]12CC[C@H]3[C@@H](CCC4=C(O)C(=O)CC[C@@H]43)[C@@H]1CC[C@@H]2OC(=O)CCC1CCCC1", "max response": "-3.51% (inactive)"}, {"smiles": "CC(=O)O[C@H]1CC[C@@]2(C)C(=CC[C@@H]3[C@@H]2CC[C@]2(C)C(=O)CC[C@@H]32)C1", "max response": "5.11% (inactive)"}, {"smiles": "CCC(C)(S(=O)(=O)CC)S(=O)(=O)CC", "max response": "7.4% (inactive)"}, {"smiles": "CC(=O)O[C@H]1CC[C@H]2[C@@H]3CCC4=CC(=O)CCC4=C3C=C[C@]12C", "max response": "5.16% (inactive)"}, {"smiles": "CC1(C)[C@H](C=C(Cl)Cl)[C@H]1C(=O)OCc1c(F)c(F)cc(F)c1F", "max response": "0.31% (inactive)"}, {"smiles": "C/C(=C\\c1csc(C)n1)[C@@H]1C[C@@H]2O[C@]2(C)CCC[C@H](C)[C@H](O)[C@@H](C)C(=O)C(C)(C)[C@@H](O)CC(=O)O1", "max response": "12.6% (inactive)"}, {"smiles": "C[C@]12CC[C@H]3[C@@H](CCC4=C(Cl)C(=O)CC[C@@]43C)[C@@H]1CC[C@@H]2O", "max response": "-5.5% (inactive)"}, {"smiles": "CN(C)CCCCCCN(C)C", "note": "(tested in a mixture with another compound)", "max response": "14.8% (inactive)"}, {"smiles": "FC(F)OC(F)(F)C(F)Cl", "note": "(stereo not given)", "max response": "-4.54% (inactive)"}, {"smiles": "O=S(=O)(O)c1cc(O)ccc1O", "max response": "6.77% (inactive)"}, {"smiles": "COC(=O)[C@@H]1[C@H]2CC[C@@H](C[C@H]1OC(=O)c1ccccc1)N2C", "max response": "5.25% (inactive)"}, {"smiles": "CN1c2ccccc2C(NCCCCCCC(=O)O)c2ccc(Cl)cc2S1(=O)=O", "note": "(stereo not given)", "max response": "-8.42% (inactive)"}, {"smiles": "Cn1sc(Cl)cc1=O", "max response": "0.945% (inactive)"}, {"smiles": "CCC1(C)CC(=O)NC(=O)C1", "max response": "2.58% (inactive)"}, {"smiles": "ClC1=C(Cl)[C@]2(Cl)[C@@H]3[C@H]4C[C@H]([C@@H]5O[C@H]45)[C@@H]3[C@@]1(Cl)C2(Cl)Cl", "max response": "19.8% (inactive)"}, {"smiles": "O=[N+]([O-])c1cc(I)c(O)c(I)c1", "max response": "0.0812% (inactive)"}, {"smiles": "C[C@]12C=CC(=O)C=C1CC[C@@H]1[C@@H]2CC[C@]2(C)OC(=O)CC[C@@H]12", "max response": "-1.22% (inactive)"}, {"smiles": "[2H]C([2H])([2H])[C@H](N)Cc1ccccc1", "max response": "14.3% (inactive)"}, {"smiles": "CC(N)Cc1ccc(O)cc1", "note": "(stereo not given)", "max response": "1.03% (inactive)"}, {"smiles": "OC[C@@H](O)[C@H]1O[C@@H]2O[C@@H](C(Cl)(Cl)Cl)O[C@@H]2[C@H]1O", "max response": "-7.25% (inactive)"}, {"smiles": "CC(=O)[C@H]1CC[C@H]2[C@@H]3CC[C@@H]4C[C@H](O)CC[C@]4(C)[C@H]3CC[C@]12C", "max response": "-3.94% (inactive)"}, {"smiles": "CCON=O", "max response": "-5.54% (inactive)"}, {"smiles": "CCOC(=O)/C=C(C)/C=C/C[C@@H](C)CCCC(C)C", "max response": "10.1% (inactive)"}, {"smiles": "CCCC(=O)OC(C(Cl)(Cl)Cl)P(=O)(OC)OC", "note": "(stereo not given)", "max response": "-0.455% (inactive)"}, {"smiles": "CCNC1(c2cccs2)CCCCC1=O", "note": "(stereo not given)", "max response": "-0.213% (inactive)"}, {"smiles": "CC(=O)OCC(=O)[C@H]1CC[C@H]2[C@@H]3CC[C@H]4C[C@H](O)CC[C@]4(C)[C@H]3C(=O)C[C@]12C", "max response": "11.4% (inactive)"}, {"smiles": "Oc1cccc[c]1[Hg][Cl]", "Potency": "1.78 µM (active)"}, {"smiles": "CC(=O)Oc1ccc2c3c1O[C@H]1[C@@H](OC(C)=O)C=C[C@H]4[C@@H](C2)N(C)CC[C@@]341", "max response": "1.05% (inactive) and 0.272% (inactive)"}, {"smiles": "O[C@H]1[C@H]2[C@H](O)CCCN2C[C@H]1O", "max response": "-8.84% (inactive)"}, {"smiles": "C=CCN1CC[C@]23c4c5ccc(O)c4O[C@H]2[C@@H](O)C=C[C@H]3[C@H]1C5", "max response": "2.17% (inactive)"}]}]}
